# Laboratory results published in ChEMBL document CHEMBL3988442, “University of Dundee, Small-Polar-MMV Screening Library” (2021).
# For some assays here: Entries with a potency or affinity are not part of this list.
# Experiments:
# Design in all cases: scale not given: direction of the effect not stated beside the values
# [1] = molecular target: Protein translocase subunit SecA (Escherichia coli (strain K12)) (UniProt P10408); assay: Assay to Identify E. coli SecA ATPase Inhibitors; assay type: functional; details: 30 µM
# Chain of Protein translocase subunit SecA (Escherichia coli (strain K12)) (P10408 whole entry): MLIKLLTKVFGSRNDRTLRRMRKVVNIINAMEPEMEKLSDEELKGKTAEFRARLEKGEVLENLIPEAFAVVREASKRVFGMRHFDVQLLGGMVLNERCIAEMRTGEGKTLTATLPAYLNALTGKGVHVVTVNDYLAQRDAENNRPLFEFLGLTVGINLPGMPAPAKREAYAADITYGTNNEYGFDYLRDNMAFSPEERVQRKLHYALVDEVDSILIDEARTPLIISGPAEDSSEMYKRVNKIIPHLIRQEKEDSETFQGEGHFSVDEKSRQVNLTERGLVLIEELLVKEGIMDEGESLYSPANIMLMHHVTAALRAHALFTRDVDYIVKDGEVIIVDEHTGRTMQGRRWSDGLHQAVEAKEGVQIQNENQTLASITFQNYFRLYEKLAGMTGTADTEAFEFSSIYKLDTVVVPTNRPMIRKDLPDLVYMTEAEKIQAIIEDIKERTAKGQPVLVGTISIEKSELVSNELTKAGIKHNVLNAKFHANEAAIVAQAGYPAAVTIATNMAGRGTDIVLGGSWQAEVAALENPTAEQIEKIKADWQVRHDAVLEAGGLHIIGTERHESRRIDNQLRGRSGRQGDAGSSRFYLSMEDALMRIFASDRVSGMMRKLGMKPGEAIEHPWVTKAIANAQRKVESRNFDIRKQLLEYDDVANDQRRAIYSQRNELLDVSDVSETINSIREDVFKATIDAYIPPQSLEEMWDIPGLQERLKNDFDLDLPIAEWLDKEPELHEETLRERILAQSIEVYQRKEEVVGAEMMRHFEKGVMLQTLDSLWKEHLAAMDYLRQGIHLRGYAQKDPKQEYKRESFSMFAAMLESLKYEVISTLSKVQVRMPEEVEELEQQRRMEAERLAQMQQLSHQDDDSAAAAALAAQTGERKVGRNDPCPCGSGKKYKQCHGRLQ
# [2] = molecular target: T1, Ubiquitin-activating enzyme e1, putative (Leishmania donovani (strain BPK282A1)) (UniProt E9BSI1); assay: Leishmania donovani Ubiquitin Activating Enzyme (LdE1); assay type: functional; details: 30 µM
# T1 sequence (whole entry): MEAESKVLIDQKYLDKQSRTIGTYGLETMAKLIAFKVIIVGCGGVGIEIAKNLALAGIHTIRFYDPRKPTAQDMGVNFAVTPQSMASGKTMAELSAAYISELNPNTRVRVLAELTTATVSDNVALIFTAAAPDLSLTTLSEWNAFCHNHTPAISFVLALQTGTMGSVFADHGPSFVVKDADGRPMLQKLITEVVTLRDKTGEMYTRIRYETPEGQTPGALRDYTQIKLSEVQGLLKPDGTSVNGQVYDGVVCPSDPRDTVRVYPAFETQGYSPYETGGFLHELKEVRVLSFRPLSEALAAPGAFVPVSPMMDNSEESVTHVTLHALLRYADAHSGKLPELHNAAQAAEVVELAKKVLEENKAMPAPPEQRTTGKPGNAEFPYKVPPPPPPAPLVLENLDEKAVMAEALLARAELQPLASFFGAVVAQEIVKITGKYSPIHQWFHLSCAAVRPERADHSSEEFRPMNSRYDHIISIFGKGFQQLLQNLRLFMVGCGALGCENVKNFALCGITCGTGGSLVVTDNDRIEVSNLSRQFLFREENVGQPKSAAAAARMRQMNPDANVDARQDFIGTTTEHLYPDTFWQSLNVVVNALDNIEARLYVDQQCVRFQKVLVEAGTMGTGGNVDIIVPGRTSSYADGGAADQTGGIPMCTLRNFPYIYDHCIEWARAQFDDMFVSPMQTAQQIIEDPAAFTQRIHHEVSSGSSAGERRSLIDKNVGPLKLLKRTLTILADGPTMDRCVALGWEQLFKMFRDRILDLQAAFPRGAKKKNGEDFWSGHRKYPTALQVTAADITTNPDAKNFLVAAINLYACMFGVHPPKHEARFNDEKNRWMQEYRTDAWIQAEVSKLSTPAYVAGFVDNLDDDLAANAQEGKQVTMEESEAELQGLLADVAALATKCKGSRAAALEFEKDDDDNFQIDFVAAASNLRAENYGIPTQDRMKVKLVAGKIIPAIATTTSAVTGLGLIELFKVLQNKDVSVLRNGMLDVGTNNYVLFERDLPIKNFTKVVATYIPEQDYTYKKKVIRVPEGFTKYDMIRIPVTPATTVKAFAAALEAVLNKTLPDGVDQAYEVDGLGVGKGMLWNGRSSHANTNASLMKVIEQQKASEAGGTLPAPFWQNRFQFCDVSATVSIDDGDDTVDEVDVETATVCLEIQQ
# [3] = molecular target: AMP-activated protein kinase, AMPK (Homo sapiens) (UniProt P54646+O43741+P54619+Q9UGJ0+Q9Y478+Q13131+Q9UGI9); assay: AMP-dependent Kinase enzyme assay. An in vitro enzyme assay that detects ADP turnover that is directly proportional to AMPK activity. This uses naive AMPK that is activated during the assay with MK-8722; assay type: functional; details: 30 µM
# [4] = molecular target: Sialic acid-binding Ig-like lectin 9 (Homo sapiens) (UniProt Q9Y336); assay: Hs-Siglec9 ALPHAscreen SOP 20170721; details: 10 µM
# Chain of Sialic acid-binding Ig-like lectin 9 (Homo sapiens) (Q9Y336 whole entry): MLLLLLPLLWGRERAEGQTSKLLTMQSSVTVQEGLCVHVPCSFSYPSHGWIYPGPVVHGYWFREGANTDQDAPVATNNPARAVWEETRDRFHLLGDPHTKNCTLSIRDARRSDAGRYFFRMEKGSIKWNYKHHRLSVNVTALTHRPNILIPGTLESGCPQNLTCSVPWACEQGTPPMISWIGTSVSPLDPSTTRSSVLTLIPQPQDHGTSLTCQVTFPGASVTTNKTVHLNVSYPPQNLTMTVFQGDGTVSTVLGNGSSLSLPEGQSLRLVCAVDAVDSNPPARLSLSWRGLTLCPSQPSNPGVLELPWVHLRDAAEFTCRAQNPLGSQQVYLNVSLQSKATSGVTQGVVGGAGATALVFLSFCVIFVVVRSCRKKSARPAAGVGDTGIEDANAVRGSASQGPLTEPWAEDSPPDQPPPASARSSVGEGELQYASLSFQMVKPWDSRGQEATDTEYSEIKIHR
# [5] = system: Trypanosoma cruzi; assay: Trypanosoma cruzi phosphomannomutase and mannose-1-phosphate guanylyltransferase assay; assay type: functional; details: 10 µM
# [6] = molecular target: T2, Arginase-2, mitochondrial (Homo sapiens) (UniProt P78540); assay: in vitro enzyme assay to detect the production of urea directly proportional to the activity of Arginase II; assay type: functional; details: 33.3 µM; further: in the data most compounds retested in dose-response had high values
# T2 sequence (whole entry): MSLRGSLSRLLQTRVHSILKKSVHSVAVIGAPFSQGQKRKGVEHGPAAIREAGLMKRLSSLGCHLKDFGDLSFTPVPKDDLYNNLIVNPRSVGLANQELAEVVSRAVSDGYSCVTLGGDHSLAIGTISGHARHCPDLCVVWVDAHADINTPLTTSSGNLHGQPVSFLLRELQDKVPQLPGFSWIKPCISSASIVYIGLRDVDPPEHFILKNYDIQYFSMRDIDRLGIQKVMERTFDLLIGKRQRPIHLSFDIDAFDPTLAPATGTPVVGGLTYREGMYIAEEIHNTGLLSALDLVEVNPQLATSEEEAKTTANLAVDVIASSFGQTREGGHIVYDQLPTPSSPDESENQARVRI
# [7] = molecular target: T3, Proteasome subunit beta (Trypanosoma cruzi) (UniProt O96673); assay: Trypanosoma cruzi proteasome chymotrypsin-like activity (TcProtChymo) assay.; further: in the data most compounds retested in dose-response had high values; assay type: functional; details: 9.37 µM
# T3 sequence (whole entry): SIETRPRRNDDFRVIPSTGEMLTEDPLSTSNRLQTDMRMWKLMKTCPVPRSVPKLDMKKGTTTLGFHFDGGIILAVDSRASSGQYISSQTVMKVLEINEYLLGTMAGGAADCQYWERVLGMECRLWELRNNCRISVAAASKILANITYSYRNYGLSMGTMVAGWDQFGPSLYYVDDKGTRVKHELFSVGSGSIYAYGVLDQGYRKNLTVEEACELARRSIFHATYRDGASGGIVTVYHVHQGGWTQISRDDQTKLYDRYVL
# [8] = species: Homo sapiens; assay: To identify inhibition of the IFN signalling (Jak-Stat) pathway via expression of an eGFP reporter gene under the control of an IFN-stimulated response element (ISRE) containing MxA promoter.; assay type: functional; details: 30 µM
# [9] = molecular target: T4, Tyrosyl-tRNA synthetase, putative (Trypanosoma cruzi (strain CL Brener)) (UniProt Q4DSP6); assay: Trypanosoma cruzi tyrosyl tRNA synthetase (TcYRS) _High Tyrosine SOP; assay type: functional; details: 30 µM; further: in the data most compounds retested in dose-response had high values
# T4 sequence (whole entry): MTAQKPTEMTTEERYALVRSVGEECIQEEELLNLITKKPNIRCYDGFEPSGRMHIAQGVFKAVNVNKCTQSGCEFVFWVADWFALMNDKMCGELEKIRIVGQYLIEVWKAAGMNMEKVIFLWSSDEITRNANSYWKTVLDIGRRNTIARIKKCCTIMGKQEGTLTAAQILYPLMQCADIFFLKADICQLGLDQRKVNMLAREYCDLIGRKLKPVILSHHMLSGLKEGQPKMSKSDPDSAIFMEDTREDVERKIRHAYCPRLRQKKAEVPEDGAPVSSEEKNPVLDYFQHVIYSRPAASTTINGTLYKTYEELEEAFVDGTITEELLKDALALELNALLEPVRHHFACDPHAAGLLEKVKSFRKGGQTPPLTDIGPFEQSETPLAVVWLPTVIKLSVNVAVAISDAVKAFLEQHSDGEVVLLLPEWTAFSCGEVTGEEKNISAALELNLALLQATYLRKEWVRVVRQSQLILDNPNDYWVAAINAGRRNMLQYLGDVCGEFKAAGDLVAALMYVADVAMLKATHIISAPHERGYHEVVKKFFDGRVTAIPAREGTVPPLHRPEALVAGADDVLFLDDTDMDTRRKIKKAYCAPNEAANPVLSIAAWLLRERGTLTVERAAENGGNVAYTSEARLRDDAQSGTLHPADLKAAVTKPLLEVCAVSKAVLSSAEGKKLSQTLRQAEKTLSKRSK
# [10] = molecular target: T4, Tyrosyl-tRNA synthetase, putative (Trypanosoma cruzi (strain CL Brener)); assay: Trypanosoma cruzi tyrosyl tRNA synthetase (TcYRS) SOP; assay type: functional; details: 30 µM
# [11] = molecular target: Chromo domain-containing protein 1 (Saccharomyces cerevisiae (strain ATCC 204508 / S288c) (Baker's yeast)) (UniProt P32657); assay: ScCHD-1 Enzyme Inhibition Assay; assay type: functional; details: 30 µM; further: in the data most compounds retested in dose-response had high values
# Chain of Chromo domain-containing protein 1 (Saccharomyces cerevisiae (strain ATCC 204508 / S288c) (Baker's yeast)) (P32657 whole entry, the tested form may be a part): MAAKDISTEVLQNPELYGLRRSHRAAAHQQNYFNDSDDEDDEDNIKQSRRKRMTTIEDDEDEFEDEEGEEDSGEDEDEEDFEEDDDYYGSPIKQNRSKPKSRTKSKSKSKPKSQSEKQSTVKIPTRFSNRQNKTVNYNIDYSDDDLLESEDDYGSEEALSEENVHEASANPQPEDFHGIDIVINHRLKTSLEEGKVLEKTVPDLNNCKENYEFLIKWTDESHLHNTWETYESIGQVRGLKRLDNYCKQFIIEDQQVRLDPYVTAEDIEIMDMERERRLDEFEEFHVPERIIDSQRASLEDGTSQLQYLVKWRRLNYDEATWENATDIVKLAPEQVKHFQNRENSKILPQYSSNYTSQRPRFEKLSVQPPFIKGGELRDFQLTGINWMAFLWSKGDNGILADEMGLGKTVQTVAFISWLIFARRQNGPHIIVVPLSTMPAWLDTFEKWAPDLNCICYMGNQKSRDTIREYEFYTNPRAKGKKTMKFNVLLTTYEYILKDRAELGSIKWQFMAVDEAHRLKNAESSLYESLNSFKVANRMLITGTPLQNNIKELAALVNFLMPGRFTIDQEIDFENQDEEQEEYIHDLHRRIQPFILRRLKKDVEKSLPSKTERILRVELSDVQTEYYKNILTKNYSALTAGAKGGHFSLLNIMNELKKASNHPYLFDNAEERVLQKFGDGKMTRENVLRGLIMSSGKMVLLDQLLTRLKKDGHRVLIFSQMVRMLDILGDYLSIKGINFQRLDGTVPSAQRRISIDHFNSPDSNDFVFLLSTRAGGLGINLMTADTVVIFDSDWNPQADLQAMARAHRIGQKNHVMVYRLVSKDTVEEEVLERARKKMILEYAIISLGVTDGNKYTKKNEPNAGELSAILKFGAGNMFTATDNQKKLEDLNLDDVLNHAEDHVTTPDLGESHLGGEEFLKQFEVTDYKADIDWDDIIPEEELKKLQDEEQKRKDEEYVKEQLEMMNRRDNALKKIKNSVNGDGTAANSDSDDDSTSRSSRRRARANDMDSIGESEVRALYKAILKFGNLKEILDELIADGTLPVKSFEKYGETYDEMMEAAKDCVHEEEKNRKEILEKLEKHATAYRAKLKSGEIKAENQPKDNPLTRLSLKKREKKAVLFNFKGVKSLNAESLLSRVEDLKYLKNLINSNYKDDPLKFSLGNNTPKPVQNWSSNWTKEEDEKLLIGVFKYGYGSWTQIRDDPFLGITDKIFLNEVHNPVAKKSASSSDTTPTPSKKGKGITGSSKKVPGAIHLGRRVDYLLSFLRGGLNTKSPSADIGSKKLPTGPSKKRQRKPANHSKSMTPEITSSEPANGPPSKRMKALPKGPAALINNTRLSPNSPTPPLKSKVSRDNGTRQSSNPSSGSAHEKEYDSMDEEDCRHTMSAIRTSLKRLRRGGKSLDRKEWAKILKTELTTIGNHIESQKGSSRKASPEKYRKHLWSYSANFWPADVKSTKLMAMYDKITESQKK
SMILES,Percent Effect [1] [%],Percent Effect [2] [%],Percent Effect [3] [%],Percent Effect [4] [%],Percent Effect [5] [%],Percent Effect [6] [%],Percent Effect [7] [%],Percent Effect [8] [%],Percent Effect [9] [%],Percent Effect [10] [%],Percent Effect [11] [%]
Cc1cc(C)n(C2CCCN(C(=O)c3cnc4onc(C)c4c3)C2)n1 (configuration not stated),-2.86,5.2,2.66,12.3,-1.08,4.84,4.77,38.1,1.91,9.41,-15.5
CC(CNC(=O)N1CCN(c2cnccn2)CC1)Cc1cccs1 (configuration not stated),-2.51,2.7,6.5,15.7,-1.95,-1.67,10.6,-1.65,0.99,-6.1,0.413
CCOc1ncccc1CNC(=O)N1CCCC1c1cc(C)no1 (configuration not stated),-3.76,8,-5.83,0.983,-1.66,0.521,12,14.2,8.2,16.1,-6.86
O=C(N[C@@H]1CN(c2ncccn2)[C@@H]2CCCO[C@@H]21)c1cnccn1,-3.44,2.67,2.76,2.22,0.772,-38.9,9.91,-16.7,6.25,20,-7.55
Cc1noc(C)c1CNC(=O)N1CCC(C(O)c2ccccc2)CC1 (configuration not stated),-4.23,11,-3.81,6.33,7.54,-4.79,-1.8,11.9,2.08,13.6,-3.08
Cc1ccc2nc(C3CCN(CCO)CC3)nn2c1,1.65,10.7,6.44,9.27,-2.51,-59.7,4.79,23.1,2.08,10,-0.68
CCc1n[nH]c(C2CN(CCc3ccncc3)CCO2)n1 (configuration not stated),-6.01,3.8,7.99,7.24,0.103,0.215,1.72,14,1.04,7.59,-9.31
O=C(NCc1ccc(OCC2CC2)nc1)c1c(F)cccc1F,-0.518,2.63,4.21,-0.689,-5.16,-11.8,15.1,11.7,3.19,7.79,-4.74
COc1ccc(CNC(=O)Nc2cccnc2N2CCCC2)cc1O,-2.46,16.2,-3.7,16.1,4.81,-7.62,1.62,7.88,2.46,16.1,-7.7
CN1CCCCC1c1ncc2c(n1)CCN(Cc1ccccc1Cl)C2 (configuration not stated),1.96,-13.3,4.6,2.83,3.74,2.56,18.9,-3.83,19.1,14.1,1.52
CC(=O)NCC(=O)N1CCC2(CC1)CN(c1cccnc1)C(=O)CO2,-1.82,13.5,-3.23,-10.1,-3.42,2.87,26.2,-0.0812,-1.08,10.3,0.305
CC(C)(CNC(=O)OC(C)(C)C)NC(=O)C1CC(=O)N(C2CC2)C1 (configuration not stated),-7.68,-2.7,-1.58,-8.17,-8.11,-1.24,7.3,20.6,-2.15,3.7,-4.06
CCc1nc(NS(=O)(=O)c2ccc(C)cc2Cl)no1,-5.01,-2.67,-2.5,11.5,4.19,1.56,-1.57,-10.5,2.73,6.17,-1.19
COCCc1noc(CNC2CCCN(c3cccnn3)C2)n1 (configuration not stated),-5.96,-5.2,-0.848,-4.06,-3.25,11,19.3,3.62,0,-3.7,0.853
Cn1cc(S(=O)(=O)N2CCCC2CC(=O)c2cccs2)cn1 (configuration not stated),2.62,0,0.659,-5.21,-5.79,1.43,14.8,11.2,2.65,4.88,-3.57
CN(C)S(=O)(=O)c1ccc(CN2CCCC2CO)o1 (configuration not stated),-4.59,0,-2.33,10.6,-0.84,-2.88,-3.3,11.2,4.43,3.7,1.24
Cn1cccc1CN1CCC2(CCCN(C(=O)Cc3cccnc3)C2)C1 (configuration not stated),-2.25,0,-2.27,-5.33,-2.07,-4.52,1.39,2.23,-2.12,-6.41,-7.07
Cc1ccccc1CN1CCC(NCC2CNc3ccnn3C2)CC1 (configuration not stated),-0.777,0,-17.1,-4.24,1.27,1.24,11.4,-3.35,6.45,13.6,-5.59
CC(C)N(C)Cc1cnc2n1CCN(C(=O)NC1CCCC1)C2,-1.5,0,9.85,-1.01,-7.09,3.96,13.7,7.83,1.06,1.28,0.39
Cc1ccc(CNCc2nnc3n2CCCC3C(F)(F)F)s1 (configuration not stated),-1.65,8,-7.92,8.27,5.36,4.69,18,11.4,9.29,21,-5.37
c1cnc(-c2cnc(N3CCSCC3)nc2C2CC2)cn1,-4.23,2.67,12.3,6.16,-3.94,-0.699,3.44,16,1.06,8.97,-0.826
CN(C)C(=O)N1CCN(C(=O)CCc2ccccc2)[C@H]2CS(=O)(=O)C[C@H]21,-0.417,5.41,-5.99,6.47,4.44,-2.86,15.3,23.4,8.99,9.76,-2.21
